Measured values published in ChEMBL document CHEMBL1201862, “PubChem BioAssay data set” (2004).
Where “and” joins values, the source holds several entries; their conditions need not be identical. Equal entries are not always repeated. The campaign covered roughly 400,000 compounds. About 2,100 (0.53%) were called active. Roughly 14% stayed inconclusive and do not appear here. No rule for the calls is given here. Many of the other results were omitted from the sample, so actives are more common in it than they were.

The compounds below were run against Ataxin-2 (Homo sapiens) (UniProt Q99700) (assay: qHTS for Inhibitors of ATXN expression.).
Chain of Ataxin-2 (Homo sapiens) (Q99700 whole entry): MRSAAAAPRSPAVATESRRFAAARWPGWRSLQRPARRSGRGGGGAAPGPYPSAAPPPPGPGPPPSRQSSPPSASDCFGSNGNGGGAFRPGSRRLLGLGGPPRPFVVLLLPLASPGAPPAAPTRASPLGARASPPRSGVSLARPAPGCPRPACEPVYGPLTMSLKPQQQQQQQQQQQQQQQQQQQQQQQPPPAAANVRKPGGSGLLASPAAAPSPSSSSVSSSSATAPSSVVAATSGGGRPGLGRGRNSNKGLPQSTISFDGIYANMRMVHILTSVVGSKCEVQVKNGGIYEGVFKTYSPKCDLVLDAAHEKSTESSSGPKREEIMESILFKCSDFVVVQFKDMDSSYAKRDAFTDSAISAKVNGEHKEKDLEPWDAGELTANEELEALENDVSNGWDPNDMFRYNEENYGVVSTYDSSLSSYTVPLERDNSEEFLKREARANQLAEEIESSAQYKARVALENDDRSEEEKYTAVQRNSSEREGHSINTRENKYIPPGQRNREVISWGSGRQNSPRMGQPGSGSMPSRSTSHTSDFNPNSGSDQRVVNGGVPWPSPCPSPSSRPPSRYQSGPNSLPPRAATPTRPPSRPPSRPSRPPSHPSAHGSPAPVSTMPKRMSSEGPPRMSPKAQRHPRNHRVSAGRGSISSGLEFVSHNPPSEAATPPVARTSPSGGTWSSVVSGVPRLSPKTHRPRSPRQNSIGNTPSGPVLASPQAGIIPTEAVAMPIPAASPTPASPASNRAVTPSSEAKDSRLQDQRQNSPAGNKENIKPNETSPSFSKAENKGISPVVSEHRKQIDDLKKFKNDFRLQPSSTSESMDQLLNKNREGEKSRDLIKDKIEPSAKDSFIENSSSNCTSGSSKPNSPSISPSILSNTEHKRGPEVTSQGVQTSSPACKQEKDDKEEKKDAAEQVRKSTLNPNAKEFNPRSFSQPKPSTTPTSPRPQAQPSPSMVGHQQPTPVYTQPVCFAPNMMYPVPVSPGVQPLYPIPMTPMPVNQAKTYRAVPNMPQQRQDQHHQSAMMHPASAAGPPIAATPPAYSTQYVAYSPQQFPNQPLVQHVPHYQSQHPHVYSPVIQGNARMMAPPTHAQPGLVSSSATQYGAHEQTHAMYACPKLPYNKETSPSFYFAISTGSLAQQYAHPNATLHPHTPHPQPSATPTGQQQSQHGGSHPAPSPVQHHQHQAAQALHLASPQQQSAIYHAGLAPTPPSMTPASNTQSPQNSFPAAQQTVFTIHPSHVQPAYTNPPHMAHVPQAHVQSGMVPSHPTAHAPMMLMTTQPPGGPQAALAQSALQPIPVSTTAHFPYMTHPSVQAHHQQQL
Format: functional
`Cc1ccc(CN2C(=O)C(C)Oc3ccccc32)cc1` (configuration not stated) was tested, and the Potency was “inactive”. In the case of `CCCC(=O)NCn1nnc(-c2ccc(Cl)cc2)n1`, the Potency is reported as “inactive”. `CCn1nc(NC(=O)COC)c2cc3cc(C)ccc3nc21` was tested, and the Potency was “inactive”. For `Cc1ccc(N2C(=O)/C(=C\Nc3ccccc3-c3nnc(S)nc3O)c3ccccc3C2=O)c(C)c1`, the Potency was 17.8 µM (active). In the case of `CC(C)[C@H](NS(=O)(=O)c1ccccc1F)C(=O)NC1CCCCC1`, the Potency is reported as “inactive”. `CSc1ccc2c(c1)C(N1CCN(C)CC1)Cc1ccccc1S2` (configuration not stated) was tested, and the Potency was 22.4 µM (active) and 31.6 µM (active). For `CCCN1C2CCCC1CC(N=C(S)Nc1cccc(C)c1)C2` (configuration not stated), the Potency was “inactive”. In the case of `Cc1ccnc(NC(=O)CCC(=O)N(CC(=O)NC2CCCCC2)C2CCCC2)c1`, the Potency is reported as “inactive”. `CCN(CC)C(=O)COC(=O)c1cc(-c2ccco2)nc2ccccc12` was tested, and the Potency was “inactive”. With `Cc1ccc2nc(NCCC(=O)O)nc(-c3ccccc3)c2c1` the Potency was “inactive”. For `O=C(CCCCCn1c(=S)[nH]c2ccc(N3CCOCC3)cc2c1=O)NCc1ccc(Cl)cc1`, the Potency was “inactive”. `CCN(CC)CCCNc1cc(C(F)(F)F)c(C#N)c2nc3ccccc3n12` was tested, and the Potency was “inactive”. For `Fc1ccc(Br)cc1C1C=C(c2cccnc2)Nc2ncnn21` (configuration not stated), the Potency was “inactive”. In the case of `COc1ccc(CNC(=O)C/C(C)=N/NC(=O)c2ccc([N+](=O)[O-])cc2Cl)cc1`, the Potency is reported as “inactive”. In the case of `CC(=O)Nc1cc2ccc(OC(C)=O)cc2oc1=O`, the Potency is reported as “inactive”. In the case of `O=C1Nc2ccc(S(=O)(=O)NCC3CCCO3)c3cccc1c23` (configuration not stated), the Potency is reported as “inactive”. `CCOC(=O)C1CCN(C(=O)Nc2ccc3nc(-c4ccco4)c(-c4ccco4)nc3c2)CC1` was tested, and the Potency was “inactive”. For `CC(C)(C)N1C(=O)c2ccc(C(=O)Nc3cc(C(=O)O)cc(C(=O)O)c3)cc2C1=O`, the Potency was “inactive”. For `Cc1ccc(C)c(OCCn2c(C3CC(=O)N(Cc4ccc(F)cc4)C3)nc3ccccc32)c1` (configuration not stated), the Potency was 39.8 µM (active). With `Cc1ccc(-c2ocnc2C(=O)Nc2nc(C)cs2)cc1` the Potency was “inactive”. `CC(C)c1ccc(/C=C2\Oc3c(ccc(O)c3CN3CCN(C)CC3)C2=O)cc1` was tested, and the Potency was “inactive”. In the case of `Nc1cc2c(cc1O)CCCC2`, the Potency is reported as “inactive”. In the case of `CCN(CC)c1ccc2ccc(=O)oc2c1`, the Potency is reported as “inactive”. For `Nc1c(C(=O)Nc2ccccc2F)sc2nc(-c3cccnc3)ccc12`, the Potency was “inactive”. For `COc1ccccc1NS(=O)(=O)c1cccc(NC(=O)c2[nH]c(C)c(C(C)=O)c2C)c1`, the Potency was “inactive”. In the case of `O=C(c1cnc2nc3ccccc3n2c1)c1cc(F)ccc1O`, the Potency is reported as “inactive”. In the case of `CCOc1ccc(-c2nnn(CCC#N)n2)cc1OC`, the Potency is reported as “inactive”. In the case of `Cc1c(CC(=O)N2CCN(C(=O)C3COc4ccccc4O3)CC2)c(=O)oc2c(C)c(O)ccc12` (configuration not stated), the Potency is reported as “inactive”. `CCOCCCn1/c(=N/C(=O)c2cccs2)c(C#N)cc2c(=O)n3ccccc3nc21` was tested, and the Potency was “inactive”. For `CC1(C)CCCN(C(=O)c2ccc3c(c2NCCO)C(=O)c2ccccc2C3=O)C1`, the Potency was 20 µM (active). For `COCCn1c(N)c(C#N)c2nc3ccccc3nc21`, the Potency was “inactive”. In the case of `COc1ccccc1CCn1cnc(-c2ccc(Br)cc2)c1C(C)C`, the Potency is reported as 25.1 µM (active). In the case of `CC(C)c1ccc(NC(=O)Nc2nc(C(N)c3ccccc3Cl)cs2)cc1` (configuration not stated), the Potency is reported as 35.5 µM (active). In the case of `CCOC(=O)N1CCN(c2nc(-c3ccccc3)c3cc(C)ccc3n2)CC1`, the Potency is reported as “inactive”. With `Cc1csc(NC(=O)C2CCN(C(=O)c3ccccc3C)CC2)n1` the Potency was “inactive”. For `Cc1ccc2cc(C#N)c(NCc3ccccc3)nc2c1`, the Potency was “inactive”. In the case of `CCCCN1CC(c2nc3ccccc3n2CCCCOc2ccc(C)c(C)c2)CC1=O` (configuration not stated), the Potency is reported as 39.8 µM (active). For `COc1ccc(OC)c([N+]2=C3SCCCN3C(O)(c3ccccc3)C2)c1` (configuration not stated), the Potency was “inactive”. With `CCCCCCc1cc2cc(S(=O)(=O)c3ccc(C)cc3)c(=O)oc2cc1O` the Potency was “inactive”. In the case of `CCc1ccccc1-n1c(C)nc2cc(C(=O)NCCc3ccc(Cl)cc3)ccc21`, the Potency is reported as 44.7 µM (active). In the case of `O=C(O)c1ccc(N2N=C(c3ccccc3)CC2c2ccccc2)cc1` (configuration not stated), the Potency is reported as “inactive”. In the case of `O=C(Cc1ccc(Cl)cc1)NCCc1ccc(F)cc1`, the Potency is reported as “inactive”. In the case of `Cc1cc(C(=O)CN2C(=O)c3cccc(N)c3C2=O)c(C)n1Cc1cccs1`, the Potency is reported as “inactive”. `CCN(CC)c1ccc(/C=C2\CCC(/C=N/NC(=O)c3ccc(=O)n(C)c3)=C2N2CCOCC2)cc1` was tested, and the Potency was “inactive”. For `Cc1ccc(C2(c3ccc(C)cc3)NC(=O)N(CC(=O)NCCCN3CCCC3=O)C2=O)cc1`, the Potency was “inactive”. `C=C1C(=O)OC2C1CCC(C)=CCCC1(C)OC21` (configuration not stated) was tested, and the Potency was 22.4 µM (active). With `CCC(c1ccc(O)c(O)c1)C(CC)c1ccc(O)c(O)c1` (configuration not stated) the Potency was 31.6 µM (active). With `CC1=NNC(=O)/C1=C\c1cn(-c2ccccc2)nc1-c1ccc(F)cc1` the Potency was 8.91 µM (active). `[O-][n+]1c(-c2ccccc2)c(O)nc2ccccc21` was tested, and the Potency was “inactive”. For `O=C(NCCCN1CCCC1=O)C1CCN(S(=O)(=O)c2ccccc2)CC1`, the Potency was “inactive”. `O=[N+]([O-])c1cc(-c2ncccn2)c([N+](=O)[O-])s1` was tested, and the Potency was 25.1 µM (active). With `COc1ccccc1[C@@H]1C(c2ccccc2)=NN(c2ccc(Br)cc2)[C@H]1C(=O)N1CCOC1=O` the Potency was “inactive”. `Cc1cc(C(=O)CCl)c(C)n1CC1COc2ccccc2O1` (configuration not stated) was tested, and the Potency was 26.7 µM (active). For `CC(C)OC(=O)CC(=O)CSc1nc2c(c(-c3cccs3)c1C#N)CCC2`, the Potency was “inactive”. For `O=C(Nc1nc2n(n1)C(c1ccccc1)C=C(c1ccccc1)N2)c1ccccc1` (configuration not stated), the Potency was “inactive”. For `CCOc1ccc(C(=O)CCN2CCOCC2)cc1`, the Potency was 39.8 µM (active). In the case of `Cc1cccc(C(=O)NCC(=O)OCC(=O)N2CCc3ccccc32)c1`, the Potency is reported as “inactive”. For `c1ccc(-c2nnc(SCC3CCCCO3)nc2-c2ccccc2)cc1` (configuration not stated), the Potency was “inactive”. `CC(=O)N(C1=C(Cl)C(=O)c2ccccc2C1=O)c1ccc(C(=O)O)cc1` was tested, and the Potency was “inactive”. `Cc1ccc(-c2csc(N3CCN(CCCn4c(-c5ccncc5)nc5ccccc54)CC3)n2)cc1` was tested, and the Potency was 35.5 µM (active). In the case of `Cc1ccc(NNC2=C3N=NN=C3C=CC2=O)cc1`, the Potency is reported as 44.7 µM (active). With `CCOC(=O)c1c(O)cc(C)nc1O` the Potency was “inactive”. With `O=C(NN/C=C1\C(=O)N(Cc2ccccc2)C(=O)c2ccccc21)c1cccnc1` the Potency was “inactive”. In the case of `Cc1ccc(S(=O)(=O)c2cc3ccc(O)cc3oc2=O)cc1C`, the Potency is reported as “inactive”. With `CCc1ccc(C2c3c(-c4ccccc4O)n[nH]c3C(=O)N2Cc2cccnc2)cc1` (configuration not stated) the Potency was 22.4 µM (active). In the case of `COC(=O)c1ccc2[nH]c3cccc(/C(=C/c4ccccc4)c4ccccc4)c3c2c1`, the Potency is reported as 39.8 µM (active). In the case of `CC(C)c1ccccc1NC(=O)CN1C(=O)c2cccc3cccc1c23`, the Potency is reported as “inactive”. With `Cc1nc(NS(=O)(=O)c2ccccc2)sc1C(=O)NN` the Potency was “inactive”. With `CCOC(=O)N1CCC2(CC1)C(C#N)=C(N)Oc1c2sc2nc(C)cc(C)c12` the Potency was 25.1 µM (active). `CC1=CC(=C(C#N)c2nc3ccccc3s2)C=C(C)N1c1ccc(F)cc1F` was tested, and the Potency was “inactive”. `O=[N+]([O-])c1cncc([N+](=O)[O-])c1Nc1cccc(O)c1` was tested, and the Potency was 22.4 µM (active). `CCOc1cc(/C=N/NC(=O)Nc2ccccc2)ccc1O` was tested, and the Potency was “inactive”. With `CCN(CC)c1cc(C)c(C#N)c2nc3ccccc3n12` the Potency was “inactive”. For `C[C@@H]1CN([C@H](C)CO)C(=O)c2cccc(NC(=O)Nc3ccc(F)cc3)c2O[C@H]1CN(C)C(=O)Nc1ccc(C(F)(F)F)cc1`, the Potency was 28.2 µM (active). In the case of `CNC(=O)c1cc2c(=O)n3cccc(C)c3nc2n(C(C)C)c1=N`, the Potency is reported as “inactive”. With `CCN(C(=O)COC(=O)c1cccc(S(=O)(=O)N(C)C)c1)c1c(N)n(Cc2ccccc2)c(=O)[nH]c1=O` the Potency was “inactive”. `Cc1c(-c2cccc(NC(=O)c3ccco3)c2)nc2ncccn12` was tested, and the Potency was “inactive”. `Cc1nc2sc(C(=O)OC(C)C)c(N)c2c(C)c1C` was tested, and the Potency was “inactive”. `CC(=O)Oc1ccccc1C(=O)C=Cc1cccc([N+](=O)[O-])c1` was tested, and the Potency was 39.8 µM (active). In the case of `CCCn1nc(NC(=O)c2cccs2)c2cc3cc(C)ccc3nc21`, the Potency is reported as “inactive”. In the case of `O=C(NCc1ccccc1)c1cccc2c1C(=O)c1ccc(/C=C/c3ccccc3)cc1S2(=O)=O`, the Potency is reported as “inactive”. With `COc1ccccc1CNC(=O)C(C)Sc1ccc(C)cc1` (configuration not stated) the Potency was “inactive”. In the case of `CC(C)c1ccc(NC(=O)c2cc(S(=O)(=O)NCc3ccccc3Cl)ccc2F)cc1`, the Potency is reported as 28.2 µM (active). For `O=C(COC(=O)c1ccc(Cl)nc1)Nc1ccc2c(c1)CCC2`, the Potency was “inactive”. In the case of `CCc1nnc(NC(=O)c2sc3nc(C)cc(COC)c3c2N)s1`, the Potency is reported as “inactive”. For `COc1ccc([C@@H](C)NC(=O)CCc2nnc(-c3cc(C)on3)o2)cc1`, the Potency was “inactive”. `NC(=O)C[n+]1ccc(C=NO)cc1` was tested, and the Potency was “inactive”. For `C=CCC[C@H](Cc1ccc(F)cc1)C(=O)OC[C@H](Cc1c[nH]c2ccccc12)NC(=O)[C@@H](CC=C)CC(=O)N(CCO)Cc1ccccc1`, the Potency was 22.4 µM (active). `Nc1nc(-c2ccccc2)c(N=Nc2ccccc2Cl)s1` was tested, and the Potency was 31.6 µM (active). In the case of `Cc1ccc(-c2nc3ccc(C)cn3c2Cc2ccsc2)cc1`, the Potency is reported as 22.4 µM (active). In the case of `CC(C)(C)c1ccc(C(O)c2nc(-c3ccccc3Cl)c[nH]2)cc1` (configuration not stated), the Potency is reported as 39.8 µM (active). With `COc1ccc(C(=O)/C=C/C(=O)N(CC(=O)NC2CCCCC2)Cc2ccc(F)cc2)c(O)c1` the Potency was 28.2 µM (active). For `COc1ccc(-c2cc(C(=O)NN)[nH]n2)cc1OC`, the Potency was “inactive”. `O=C(COc1ccc(Cl)cc1)NNC(=O)CSc1nncs1` was tested, and the Potency was “inactive”. `Cc1cc2c(cc1C)N(C(=O)CCl)CCN2C(=O)CCl` was tested, and the Potency was 35.5 µM (active). With `CCCn1c(=N)c(C(=O)NCC2CCCO2)cc2c(=O)n3cc(C)ccc3nc21` (configuration not stated) the Potency was “inactive”. In the case of `O=C(CNC(=O)OCc1ccccc1)Oc1cc2oc(=O)cc(-c3ccccc3)c2cc1Cl`, the Potency is reported as “inactive”. For `CC(=O)Nc1ccc(S(=O)(=O)N2CCN(c3nc(NC4CCCC4)c4ccccc4n3)CC2)cc1`, the Potency was 31.6 µM (active). In the case of `CCCCn1c(N)c(N(CCC(C)C)C(=O)c2ccc(-c3ccc([N+](=O)[O-])cc3)o2)c(=O)[nH]c1=O`, the Potency is reported as 20 µM (active). `Cc1ccccc1/C=C/c1cc[n+](C)cc1` was tested, and the Potency was “inactive”. With `N#Cc1c(NC(=O)/C=C/C(=O)O)sc2c1CCN(Cc1ccccc1)C2` the Potency was “inactive”. For `C#CC(=O)N(c1ccc(OC)c(OC)c1)C(C(=O)NC1CCCC1)c1cccs1` (configuration not stated), the Potency was 25.1 µM (active).
